Shown is part of a subset that was picked to be rich in hits.
APE1 inh: qHTS Assay for Inhibitors of the Human Apurinic/apyrimidinic Endonuclease 1 (APE1); DNA repair nuclease/redox regulator APEX1 (Homo sapiens), P27695; recombinant APE1, TAMRA/BHQ-2 abasic DNA cleavage fluorescence; Potency, µM (doses to about 65.8 µM), actives largely listed as inhibitors; 350,000 tested, 0.35% active; also: nearly all actives have a fitted effect of over 55% in size
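Compound pre-exposure to 0.75 nM APE1, 15 min at ambient temperature. Reaction initiated with 50 nM TAMRA/BHQ-2 THF substrate, read immediately in kinetic mode, 525 nm excitation, 598 nm emission.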
KAT2A inh: qHTS Assay for Inhibitors of GCN5L2. Histone acetyltransferase KAT2A (Homo sapiens), Q92830. GCN5L2 HAT assay, ThioGlo1 CoA-SH fluorescence. Potency, µM (top dose mostly 58.9 µM), usual class: inhibitors. 390,000 tested, 0.21% active. AID 504327, 2011
Target sequence (Q92830 whole entry, looked up): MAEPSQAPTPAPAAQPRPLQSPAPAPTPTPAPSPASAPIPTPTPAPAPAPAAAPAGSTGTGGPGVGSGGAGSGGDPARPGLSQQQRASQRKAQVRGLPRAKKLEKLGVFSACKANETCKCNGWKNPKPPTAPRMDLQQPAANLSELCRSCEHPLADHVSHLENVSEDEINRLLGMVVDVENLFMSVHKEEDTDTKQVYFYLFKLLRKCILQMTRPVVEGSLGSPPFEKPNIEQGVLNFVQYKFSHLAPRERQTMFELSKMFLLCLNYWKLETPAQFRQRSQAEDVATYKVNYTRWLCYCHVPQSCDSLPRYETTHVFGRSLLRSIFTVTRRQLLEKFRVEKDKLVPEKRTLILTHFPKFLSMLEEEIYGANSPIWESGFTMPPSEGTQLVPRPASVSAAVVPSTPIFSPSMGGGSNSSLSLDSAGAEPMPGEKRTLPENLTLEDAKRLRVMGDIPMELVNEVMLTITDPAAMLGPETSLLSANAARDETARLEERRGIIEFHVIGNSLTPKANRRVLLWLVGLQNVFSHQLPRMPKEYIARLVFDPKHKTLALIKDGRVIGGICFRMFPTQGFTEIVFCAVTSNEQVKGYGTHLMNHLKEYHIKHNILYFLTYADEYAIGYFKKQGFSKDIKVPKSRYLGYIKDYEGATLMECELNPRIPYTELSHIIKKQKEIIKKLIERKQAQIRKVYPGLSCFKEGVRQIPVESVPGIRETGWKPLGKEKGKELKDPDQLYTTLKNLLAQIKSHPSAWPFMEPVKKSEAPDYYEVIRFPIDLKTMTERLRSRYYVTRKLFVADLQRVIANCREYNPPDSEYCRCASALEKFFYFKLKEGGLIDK
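Free CoA generated was detected with ThioGlo1 (50uM) fluorescence at Ex340nm/Em540nm, read immediately and after 20 min at room temperature. Enzyme, 20 nM in HEPES pH 7.5 buffer, saw compounds 15 min before adding 75uM H3(1-25) peptide and 70uM acetyl-CoA.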
RECQ1 inh: qHTS Assay for Inhibitors of RecQ-Like Dna Helicase 1 (RECQ1) | Potency, µM (highest dose often 57.3 µM), hits mostly inhibitors | RECQ1 DNA unwinding, red fluorescence kinetic read | 240,000 tested, 0.54% active; also: nearly all actives have a fitted effect of over 30% in size
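50 nM RECQ1T1 preincubated 15 min with compound in Tris pH 8.0 buffer with MgCl2, DTT, Tween-20 and 2.5 ug/ml poly(dI-dC); started with 200 nM TAMRA/BHQ-2 forked duplex and 2 mM ATP. Unwinding read as fluorescence (525/598 nm), two reads 2 h apart.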
JMJD2E inh: qHTS Assay for Inhibitors of Human Jumonji Domain Containing 2E (JMJD2E) | Lysine-specific demethylase 4E (Homo sapiens), B2RXH2 | JMJD2E catalytic domain, FDH-coupled NADH fluorescence (FDH is formaldehyde dehydrogenase) | Potency, µM (doses to about 57.1 µM), hits mostly inhibitors | 230,000 tested, 1.6% active | AID 2147, 2009; active = well fitted inhibition curve with a large enough effect, not every such curve was filed as active; inconclusive = small, poorly fitted or top-dose-only effect, or another doubt; inactive = no such curve, though single readings can be large or run the other way; also: nearly all actives have a fitted effect of over 50% in size
TDP1 block: qHTS Assay for Inhibitors of Tyrosyl-DNA Phosphodiesterase (TDP1); 350,000 tested, 0.28% active; recombinant TDP1, AlphaScreen DNA substrate cleavage; Tyrosyl-DNA phosphodiesterase 1 (Homo sapiens), Q9NUW8; AID 485290, 2010; Potency, µM (top dose mostly 130 µM), hits mostly inhibitors; also: nearly all actives have a fitted effect of over 40% in size
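Signal: AlphaScreen proximity between streptavidin donor and anti-FITC acceptor beads on intact substrate. Reaction: Tdp1 1 nM, substrate 15 nM final, 5 min RT after 15 min compound preincubation.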
BLM inh: qHTS Assay for Inhibitors of Bloom's syndrome helicase (BLM). Potency, µM (highest dose often 56.1 µM), usual class: inhibitors. AID 2528, 2010. 350,000 tested, 0.2% active. RecQ-like DNA helicase BLM (Homo sapiens), P54132. recombinant BLM DNA unwinding, fluorescence dequenching; also: nearly all actives have a fitted effect of over 35% in size
A number is an active result. Unless noted, calls follow the shape of the dose curve; as a rule, active = well fitted curve in the direction sought with a large enough effect; inconclusive = small, poorly fitted or top-dose-only effect, or another doubt; inactive = no such curve, though single readings can be large; an effect the other way counts as inactive or inconclusive.

How did CCCNC(=O)c1ccc2c(=O)c(O)c(-c3ccc(C)cc3)[nH]c2c1 do in these assays?
APE1 inh: inactive; KAT2A inh: inactive; RECQ1 inh: inactive; JMJD2E inh: inconclusive; TDP1 block: inactive; BLM inh: inactive

Results for Cc1ccc(-n2cccc2/C=C2/NC(=O)N(CC(=O)Nc3cccc(C)c3)C2=O)cc1 ?
APE1 inh: inactive; KAT2A inh: inactive; RECQ1 inh: inactive; JMJD2E inh: inconclusive; TDP1 block: inactive; BLM inh: inactive

What do the screens show for `Oc1ccc2ccccc2c1C1Nc2cccc3cccc(c23)N1`?
APE1 inh: inactive; KAT2A inh: inactive; RECQ1 inh: inactive; JMJD2E inh: 28µM; TDP1 block: inactive; BLM inh: inactive

How did CSc1ccc(/C=N/NC(=O)c2ccc(C)c(C)c2)cc1 do in these assays?
APE1 inh: inactive; KAT2A inh: inconclusive; RECQ1 inh: inactive; JMJD2E inh: inactive; TDP1 block: inactive; BLM inh: 28µM

What do the screens show for `CCN1/C(=C/C=C/C=C/c2sc3ccccc3[n+]2CC)Sc2ccccc21`?
APE1 inh: inconclusive; KAT2A inh: inconclusive; RECQ1 inh: inconclusive; JMJD2E inh: 22.4µM; TDP1 block: inactive; BLM inh: inconclusive

How did O=C(O)CC(C(=O)O)N1C(=O)/C(=C/c2ccc(-c3nc4ccccc4s3)o2)SC1=S (stereo unspecified) do in these assays?
APE1 inh: inactive; KAT2A inh: inconclusive; RECQ1 inh: inconclusive; JMJD2E inh: 2.8µM; BLM inh: inactive

How did O=C(NCCCn1ccnc1)c1cc(-c2cccs2)on1 do in these assays?
APE1 inh: inactive; KAT2A inh: 2.2µM; RECQ1 inh: inactive; JMJD2E inh: inconclusive; TDP1 block: inactive; BLM inh: inactive

Results for Cc1c(N2C(=O)c3ccc4c5c(ccc(c35)C2=O)CC4)c(=O)n(-c2ccccc2)n1C ?
APE1 inh: inconclusive; KAT2A inh: inconclusive; RECQ1 inh: 11µM; JMJD2E inh: inconclusive; TDP1 block: 18µM; BLM inh: 14µM

How did CN(Cc1ccccc1)C(=O)NC1CCCCC1 do in these assays?
APE1 inh: inactive; KAT2A inh: inactive; RECQ1 inh: inactive; JMJD2E inh: inactive; TDP1 block: inactive; BLM inh: inactive

Results for Cc1c(P(=S)(c2ccccc2)c2ccccc2)[n+]2ccccc2n1Cc1ccccc1 ?
TDP1 block: inactive

Results for NC(Cc1cc(I)c(Oc2cc(I)c(O)c(I)c2)c(I)c1)C(=O)O (stereo unspecified) ?
APE1 inh: inactive; KAT2A inh: inconclusive; RECQ1 inh: inactive; JMJD2E inh: inactive; TDP1 block: inactive; BLM inh: inactive

How did CCOc1ccc(S(=O)(=O)Nc2cc(NS(=O)(=O)c3ccc(OCC)cc3)cc(C(=O)O)c2)cc1 do in these assays?
APE1 inh: inconclusive; KAT2A inh: inactive; TDP1 block: 3.5µM

Results for O=C1CCCC2[C@@H]3CCC[N@+]4([O-])CCC[C@H](CN12)C34 (stereo partly specified) ?
APE1 inh: inactive; RECQ1 inh: inactive; JMJD2E inh: inactive; TDP1 block: inactive; BLM inh: inactive

What do the screens show for `Cc1ccc2oc(C(=O)N(Cc3ccccc3F)C3CCS(=O)(=O)C3)c(C)c2c1` (stereo unspecified)?
KAT2A inh: inactive; TDP1 block: inactive; BLM inh: inactive

What do the screens show for `CC(=O)NCc1cc(Cl)c2cccnc2c1O`?
APE1 inh: inactive; KAT2A inh: inactive

What do the screens show for `O=c1cc2ncc(-n3cc([N+](=O)[O-])cn3)cn2[nH]1`?
APE1 inh: inconclusive; KAT2A inh: inactive; RECQ1 inh: inconclusive; JMJD2E inh: inactive; TDP1 block: 8.9µM; BLM inh: inactive

What do the screens show for `CCOc1[nH]c(/N=C/c2ccc(OC)cc2)c(C#N)c1C#N`?
TDP1 block: inactive

Source: PubChem BioAssay (National Center for Advancing Translational Sciences (NCATS))
